Measured values as given in PubChem BioAssay (NCI).
This is part of a sample that, as a whole, favours compounds with a hit. Of some 83,000 tested, about 20% had one in any assay.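 For each line, cells grew in 96-well plates with the test compound present at a single concentration for 48 hours.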 The source made the active and inactive calls. The calls were made as follows: active = growth percent below 10; inactive = the rest.

Columns and labels:
Assay in all cases: NCI-60 one-dose screen, 48 h (100 = growth as untreated, 0 = no growth, -100 = all killed)
Conditions in all cases: 10 µM unless noted
SK-MEL-2 melanoma = system: SK-MEL-2 melanoma
EKVX NSCLC = system: EKVX NSCLC
SN12C renal = system: SN12C renal
UO-31 renal = system: UO-31 renal
TK-10 renal = system: TK-10 renal
ACHN renal = system: ACHN renal
CAKI-1 renal = system: CAKI-1 renal
A498 renal = system: A498 renal
CCRF-CEM leukemia = system: CCRF-CEM leukemia
MOLT-4 leukemia = system: MOLT-4 leukemia

Measured: growth

CCOC(=O)c1nnn(C(Cc2ccccc2Cl)C(=O)OCC)c1C (stereo not given)
inactive: SK-MEL-2 melanoma 107% | EKVX NSCLC 106% | SN12C renal 104% | UO-31 renal 89.7% | TK-10 renal 96.6% | ACHN renal 104% | CAKI-1 renal 90.8% | A498 renal 103% | CCRF-CEM leukemia 88.5% | MOLT-4 leukemia 94.6%

N#Cc1c(NC(=O)c2cccc(C(F)(F)F)c2)sc2c1CCC(=O)C2
inactive: EKVX NSCLC 14.7% | A498 renal 94.6%
active: SK-MEL-2 melanoma -0.134% | SN12C renal 4.55% | UO-31 renal -100% | TK-10 renal -5.21% | ACHN renal -93.8% | CAKI-1 renal -85.3% | CCRF-CEM leukemia 6.89% | MOLT-4 leukemia 3.86%

O=C(C[C@@]1(O)C(=O)Nc2c(Cl)ccc(Cl)c21)c1ccc(C2CC2)cc1
inactive: SK-MEL-2 melanoma 43.1% | EKVX NSCLC 46.5% | SN12C renal 32.2% | UO-31 renal 37.9% | TK-10 renal 70.4% | ACHN renal 39.6% | CAKI-1 renal 34.4% | CCRF-CEM leukemia 15.9% | MOLT-4 leukemia 18.9%
active: A498 renal -32.7%

COc1cc(NC(=O)c2cc(O)c(CC=C(C)C)c(O)c2)cc2c1O[C@]1(C)CC[C@@H](O)C(C)(C)[C@H]1C2
inactive: SK-MEL-2 melanoma 14.7% | EKVX NSCLC 41% | SN12C renal 65.3% | TK-10 renal 56.4% | ACHN renal 36.2% | CAKI-1 renal 19.6% | CCRF-CEM leukemia 13%
active: UO-31 renal -11.9% | A498 renal -2.7% | MOLT-4 leukemia -8.24%

COc1ccc(C2CC(c3ccc4ccccc4c3)=NN2c2nc(O)c(C3=c4cc(Cl)ccc4=NC3=O)s2)cc1 (stereo not given)
active: SK-MEL-2 melanoma -77% | EKVX NSCLC -74.3% | SN12C renal -30.5% | UO-31 renal -85% | TK-10 renal -66.6% | ACHN renal -63.8% | CAKI-1 renal -50.4% | A498 renal -84.3% | CCRF-CEM leukemia -19% | MOLT-4 leukemia -21.5%

COc1ccc(/C=C2\COc3ccc(O)c(O)c3C2=O)c(OC)c1
inactive: SK-MEL-2 melanoma 90.7% | EKVX NSCLC 85.3% | SN12C renal 33% | UO-31 renal 34.5% | TK-10 renal 22.5% | ACHN renal 56.2% | CAKI-1 renal 36.6% | A498 renal 114%
active: CCRF-CEM leukemia 4.18% | MOLT-4 leukemia 7.29%

COc1ccc(/C=C2\COc3ccc(O)cc3C2=O)cc1OC
active: CCRF-CEM leukemia 3.05%
inactive: SK-MEL-2 melanoma 97.1% | EKVX NSCLC 96.3% | SN12C renal 59.3% | UO-31 renal 66.6% | TK-10 renal 93.1% | ACHN renal 73% | CAKI-1 renal 62.3% | A498 renal 90.6% | MOLT-4 leukemia 48%

CS(=O)(=O)c1ccc(-c2nc3cc(Cl)ccc3n2CC(=O)N/N=C/c2ccc(Cl)cc2)cc1
inactive: SK-MEL-2 melanoma 44.3% | EKVX NSCLC 72.1% | SN12C renal 69.3% | UO-31 renal 77.8% | TK-10 renal 81.7% | ACHN renal 61.5% | CAKI-1 renal 71.3% | A498 renal 68.4% | CCRF-CEM leukemia 19.9% | MOLT-4 leukemia 12.6%

NC(=O)c1c(NC(=O)c2ccccn2)sc2c1CCC(=O)C2
active: UO-31 renal 4.56% | ACHN renal 5.89% | CAKI-1 renal -2.09%
inactive: SK-MEL-2 melanoma 37.8% | EKVX NSCLC 33.8% | SN12C renal 25.9% | TK-10 renal 38.3% | A498 renal 86.1% | CCRF-CEM leukemia 12.7% | MOLT-4 leukemia 81.6%

CCOC(=O)c1sc(-c2ccc(OS(=O)(=O)c3ccc(C(C)(C)C)cc3)c(C=O)c2)nc1C
inactive: SK-MEL-2 melanoma 72.7% | EKVX NSCLC 40.2% | SN12C renal 32.1% | UO-31 renal 29.9% | TK-10 renal 55.8% | ACHN renal 26.6% | CAKI-1 renal 20.5% | A498 renal 57% | CCRF-CEM leukemia 29.9% | MOLT-4 leukemia 20.5%

Cn1cc(Nc2nccc(-c3ccc(N4CCCC4)c(C#N)c3)n2)cn1
active: SK-MEL-2 melanoma 3.95%
inactive: EKVX NSCLC 57% | SN12C renal 44.9% | UO-31 renal 31.9% | TK-10 renal 40.7% | ACHN renal 26.7% | CAKI-1 renal 16.7% | A498 renal 48% | CCRF-CEM leukemia 34% | MOLT-4 leukemia 17.2%

COc1ccc(-c2nc3sccn3c2/C=C/C(=O)c2c[nH]c3ccccc23)cc1
active: MOLT-4 leukemia -5.59%
inactive: SK-MEL-2 melanoma 90.9% | EKVX NSCLC 58.3% | SN12C renal 71.7% | UO-31 renal 82.7% | TK-10 renal 73% | ACHN renal 40.6% | CAKI-1 renal 49.6% | A498 renal 68.2% | CCRF-CEM leukemia 90.9%

C#C[C@]1(O)CC[C@H]2[C@@H]3CC=C4c5sc(N=C(N)N)nc5CC[C@]4(C)[C@H]3CC[C@@]21C
active: SK-MEL-2 melanoma -13.4% | SN12C renal -56% | UO-31 renal -77.7% | ACHN renal -6.84% | CAKI-1 renal -19.9% | A498 renal -90.8% | CCRF-CEM leukemia 4.5% | MOLT-4 leukemia -8.43%
inactive: EKVX NSCLC 12.7% | TK-10 renal 13.4%

CCOC(=O)C(O)C(O)(c1ccccc1)c1ccccc1 (stereo not given)
inactive: SK-MEL-2 melanoma 102% | EKVX NSCLC 100% | SN12C renal 99% | UO-31 renal 91.2% | TK-10 renal 100% | ACHN renal 97.4% | CAKI-1 renal 97% | A498 renal 98.3% | CCRF-CEM leukemia 99.1% | MOLT-4 leukemia 95.1%

c1ccc2c(c1)ncn2-c1nc2ccccc2n2c1nc1ccccc12
inactive: SK-MEL-2 melanoma 104% | EKVX NSCLC 61.8% | SN12C renal 85.9% | UO-31 renal 48% | TK-10 renal 79.6% | ACHN renal 63.1% | CAKI-1 renal 62.3% | A498 renal 82.4% | CCRF-CEM leukemia 80.6% | MOLT-4 leukemia 80.3%

CNC1(C#N)CCN(Cc2ccccc2)CC1
inactive: SK-MEL-2 melanoma 93.2% | EKVX NSCLC 90.2% | SN12C renal 93.9% | UO-31 renal 80.9% | TK-10 renal 272% | ACHN renal 101% | CAKI-1 renal 72.7% | A498 renal 110% | CCRF-CEM leukemia 108% | MOLT-4 leukemia 170%

CCN(CC)CC(O)CNc1c2ccc(Cl)cc2nc2ccc(OC)cc12 (stereo not given)
active: SK-MEL-2 melanoma -63.4% | EKVX NSCLC 7.93% | SN12C renal 4.08% | UO-31 renal -19.3% | TK-10 renal -21.8% | CAKI-1 renal -63.6% | CCRF-CEM leukemia 0.913% | MOLT-4 leukemia 4.43%
inactive: ACHN renal 12.1% | A498 renal 43.6%

COc1cc(/C=C/C(=O)c2cccc(-n3cc(-c4ccc(Cl)cc4)[nH]c3=O)c2)cc(OC)c1OC
active: CCRF-CEM leukemia 4.15%
inactive: SK-MEL-2 melanoma 34.1% | EKVX NSCLC 64.7% | SN12C renal 56.3% | UO-31 renal 52.2% | TK-10 renal 91.7% | ACHN renal 67.5% | CAKI-1 renal 65.6% | A498 renal 110% | MOLT-4 leukemia 26.8%

CCN(CC)CCOc1ccc(/C(=C(\C)c2ccc(F)c(OC)c2)c2ccc(Cl)cc2)cc1
inactive: SK-MEL-2 melanoma 67.7% | EKVX NSCLC 56.4% | SN12C renal 38% | TK-10 renal 49.5% | ACHN renal 25.8% | CAKI-1 renal 17.1% | A498 renal 48.1% | CCRF-CEM leukemia 13.9%
active: UO-31 renal 7.48% | MOLT-4 leukemia -1.16%

C=C(C)[C@@H]1CC[C@]2(C(=O)NCC(=O)O)CC[C@]3(C)[C@H](CC[C@@H]4[C@@]5(C)Cc6c([nH]c7ccccc67)C(C)(C)[C@@H]5CC[C@]43C)[C@@H]12
inactive: SK-MEL-2 melanoma 92.4% | EKVX NSCLC 84.7% | SN12C renal 72.2% | UO-31 renal 55.4% | TK-10 renal 103% | ACHN renal 87.4% | CAKI-1 renal 78.5% | A498 renal 77.2% | CCRF-CEM leukemia 72.8% | MOLT-4 leukemia 78.4%

C#CC[C@H](N)C(=O)O
inactive: SK-MEL-2 melanoma 110% [20 µM] | EKVX NSCLC 106% [20 µM] | SN12C renal 98.2% [20 µM] | UO-31 renal 86.1% [20 µM] | TK-10 renal 87.7% [20 µM] | ACHN renal 107% [20 µM] | CAKI-1 renal 91.1% [20 µM] | A498 renal 105% [20 µM] | CCRF-CEM leukemia 98.6% [20 µM] | MOLT-4 leukemia 102% [20 µM]

O=C(NCOC(O)C(Cl)(Cl)Cl)NCOC(O)C(Cl)(Cl)Cl (stereo not given)
inactive: SK-MEL-2 melanoma 89.7% | EKVX NSCLC 107% | SN12C renal 97.8% | UO-31 renal 78.4% | TK-10 renal 100% | ACHN renal 92.8% | CAKI-1 renal 95.9% | A498 renal 77.1% | CCRF-CEM leukemia 105% | MOLT-4 leukemia 98.9%

CN(C)S(=O)(=O)n1cnc([C@@H]2[C@@H]3C(=O)OC[C@@H]3C[C@]23N=CN(Cc2ccccc2)C3=O)c1
inactive: SK-MEL-2 melanoma 176% | EKVX NSCLC 111% | SN12C renal 104% | UO-31 renal 92.1% | TK-10 renal 112% | ACHN renal 102% | CAKI-1 renal 97.3% | A498 renal 99.5% | CCRF-CEM leukemia 125% | MOLT-4 leukemia 20.7%

C/C(=N\NC(N)=S)c1nc2ccc(Cl)cc2[nH]1
inactive: SK-MEL-2 melanoma 32.1% | EKVX NSCLC 63.3% | SN12C renal 48.5% | UO-31 renal 41.9% | TK-10 renal 33.9% | ACHN renal 19.6% | CAKI-1 renal 26.9% | A498 renal 53.3% | CCRF-CEM leukemia 32.8% | MOLT-4 leukemia 30.4%

COc1ccc(OC)c(C(=O)Nc2cccc(-c3cc(=O)c4ccccc4o3)c2)c1
inactive: SK-MEL-2 melanoma 98.2% | EKVX NSCLC 90.5% | SN12C renal 82.6% | UO-31 renal 95.2% | TK-10 renal 88% | ACHN renal 84.7% | CAKI-1 renal 79.4% | A498 renal 92.4% | CCRF-CEM leukemia 86.5% | MOLT-4 leukemia 86.3%

C[C@@H]1CC[C@@H]2[C@@H]1[C@H](OC(=O)/C=C/c1ccccc1)[C@]1(C3CCCCC3)C[C@@H](NC(=O)CO)[C@@]2(C)O1
inactive: SK-MEL-2 melanoma 95.9% | EKVX NSCLC 98.4% | SN12C renal 59.2% | UO-31 renal 72.1% | TK-10 renal 92.3% | ACHN renal 50.2% | CAKI-1 renal 91.7% | A498 renal 44.9% | CCRF-CEM leukemia 99.2% | MOLT-4 leukemia 88.9%

Cc1ccc(/C(=N\N=C(N)N)c2ccccc2)cc1
inactive: SK-MEL-2 melanoma 71.3% | EKVX NSCLC 34.3% | SN12C renal 26.9% | UO-31 renal 24.8% | TK-10 renal 42.2% | ACHN renal 20.4% | CAKI-1 renal 41.2% | A498 renal 20.1% | CCRF-CEM leukemia 14% | MOLT-4 leukemia 13.3%
